Data on 77 compounds can be found in PubChem BioAssay AID492952 (Southern Research Specialized Biocontainment Screening …, 2010).

The structures appear in SMILES notation. The campaign covered roughly 2,300 compounds. About 1,500 (65%) were called active. The rule behind the calls is not given here. The set was probably picked from earlier hits. The list shows a part of the results. Entries with a potency or affinity are not part of this list.

The experiment is described as follows: replicating M. tuberculosis growth inhibition, dose response, non-replicating M. tuberculosis project, H37Rv (AID 492952).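 Note: Mycobacterium tuberculosis grown in culture; growth inhibition read after a week of incubation.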 Conditions: series mostly up to 50 µM.
For the compound `N[C@@H](Cc1ccccc1)c1nnc(SC/C=C/c2ccccc2)o1`, the result was inactive.
Turning to `O=C(NCCc1ccccc1)c1nc(-c2cccs2)no1`, the outcome was inactive.
In the case of `O=[N+]([O-])c1cncc([N+](=O)[O-])c1Nc1cccc(O)c1` it was “inactive”.
With `O=S(=O)(NCc1cccnc1)c1ccc(Cl)c(Cl)c1Cl`, the call was inactive.
Take `Clc1ccc(SCCOCCN2CCc3ccccc3C2)cc1`: the compound was classed as inactive.
As to `Clc1ccc(OCCCCN2CCc3ccccc3C2)cc1`, the compound was called inactive.
As for `CC1=NN(C(=O)c2ccccc2)C(O)(c2ccc(Br)cc2)C1` (configuration not stated), the entry is “inactive”; as for `CC1=NN(C(=O)c2ccccc2Cl)C(O)(c2ccccc2)C1` (configuration not stated), “inactive”; as for `COc1ccc(OC(=O)C2CC(=O)N(c3ccc(C)cc3)C2)cc1` (configuration not stated), “inactive”.
As for `CCCCCCOc1ccc(N2C(=O)CC(N3CCN(C(=O)c4ccco4)CC3)C2=O)cc1` (configuration not stated), the outcome was inactive.
As to `CCCOc1ccc(N2C(=O)CC(N3CCCC(C(=O)N4CCCC4)C3)C2=O)cc1` (configuration not stated), the compound was called inactive.
As to `CCc1ccc(N2C(=O)CC(N3CCC(C(=O)OC)CC3)C2=O)cc1` (configuration not stated), the compound was called inactive.
As for `CCOc1ccc(N2CC(=O)Nc3ccccc3NCC2=O)cc1`, the entry is “inactive”.
`C#CCOc1coc(COC(=O)c2ccccc2)cc1=O`: the compound was called inactive.
For the compound `CSC1=N/C(=C\c2ccc3c(c2)OCO3)C(=O)S1`, the result was inactive.
For the compound `O=C1CC(N2CCC(c3nc4ccccc4o3)CC2)C(=O)N1` (configuration not stated), the outcome was inactive.
For the compound `NC(=O)/C(=N\OC(=O)c1ccco1)c1nc(-c2ccc(Br)cc2)cs1`, the compound was called inactive.
With `Cc1[nH]n(-c2ccccc2)c(=O)c1C=Nc1cnc2ccccc2c1`, the compound was called inactive.
On to `C/C(=N\NC(=O)CCc1ccccc1)C1C(=O)c2ccccc2C1=O`, for which the result was inactive.
`CC(C)(C)c1ccc(S(=O)(=O)NNC(=O)c2cc3ccccc3[nH]2)cc1`: the result was inactive.
As for `Cc1ccc(S(=O)(=O)NCc2ccc(C(=O)NCCCN3CCC(Cc4ccccc4)CC3)cc2)cc1`, the entry is “inactive”.
For `CN(C)CCC(=O)N1c2ccccc2Sc2ccc(C(F)(F)F)cc21`, the compound was classed as inactive.
For the compound `Oc1ccc(Br)cc1-c1ccn[nH]1`, the result was inactive.
Consider `CC(NC(=O)c1cc2ccccc2oc1=O)c1ccccc1` (configuration not stated), for which the compound was called inactive.
As for `Cc1ccc(C(C)NC(=O)c2cc3ccccc3oc2=O)cc1C` (configuration not stated), the entry is “inactive”; as for `O=C(NC1CCOc2ccccc21)c1ccc(Cl)nc1` (configuration not stated), “inactive”.
As to `CCOc1ccc(NC(=O)COc2ccc3c(c2)OCO3)cc1`, the compound was called inactive.
As to `O=C(Nc1ccc([N+](=O)[O-])cc1)c1ccc(Cn2cc([N+](=O)[O-])cn2)cc1`, the compound was called inactive.
With `C=CCOc1ccc(CNCCO)cc1OCC`, the result was inactive.
In the case of `CC(C)(C)c1cc(CN2CCN(CCO)CC2)cc(C(C)(C)C)c1O`, the compound was classed as inactive.
As for `CCn1c(O)c(C(=O)CC2NCCc3ccccc32)c(=O)n(CC)c1=S` (configuration not stated), the entry is “inactive”; as for `Cc1ccc(CNC(=O)c2cnccn2)cc1`, “inactive”.
With `Cc1ccc2nc(NC(=O)COC(=O)c3ccc(Br)o3)sc2c1`, the compound was called inactive.
For `O=C(NNc1nc2ccccc2s1)Nc1ccc(F)cc1`, the compound was called inactive.
As for `CCN(CC)c1ccc(NC2CC(=O)N(CCc3ccc(OC)cc3)C2=O)cc1` (configuration not stated), the entry is “inactive”; as for `CC(C)(C)c1csc(NC(=O)c2ccccc2O)n1`, “inactive”; as for `O=C(NCc1ccc2c(c1)OCO2)c1ccc(Cl)s1`, “inactive”.
As for `CCCNC(=O)N1CCC(c2ccc3c(c2)OCO3)CC1`, the entry is “inactive”.
For the compound `Cc1ccc(NC(=O)COc2ccc3c(c2)CCC3)nc1`, the compound was called inactive.
As for `O=C(CN1CCN(c2ccccc2O)CC1)Nc1ccc2c(c1)CCC2`, the entry is “inactive”.
Take `O=C1C=CC(=O)N1N(c1ccccc1)c1ccccc1`: the call was inactive.
As for `COc1ccc(C(=O)NNC2=C(C(=O)C(F)(F)F)CCC2)cc1`, the entry is “inactive”.
As for `CC1C/C(=N/N2C(=O)CSC2=S)CC(C)(C)C1` (configuration not stated), the result was inactive.
With `Fc1ccc(N2CCN(Cc3nnc(-c4ccccc4)o3)CC2)cc1`, the compound was called inactive.
As for `O=C1CC(N2CCN(c3ccc(F)cc3)CC2)C(=O)N1Cc1ccccc1` (configuration not stated), the compound was classed as inactive.
As for `O=C(CN1CCN(c2ccc([N+](=O)[O-])cc2)CC1)Nc1ccccn1`, the entry is “inactive”.
As to `O=C1CCCC(O)=C1C=Nc1ccc2c(c1)oc1ccccc12`, the call was inactive.
In the case of `C/C(=N\NC(=O)c1nn(C)cc1Cl)c1ccncc1`, the compound was called inactive.
Turning to `CCOC(=O)c1ccc(N=CC2=C(O)CC(C)(C)CC2=O)cc1`, the compound was called inactive.
Consider `O=C(Nc1ccc(Cl)cc1)C1CCCC1`, for which the compound was classed as inactive.
For `CSc1nc(=S)cc(C)[nH]1`, the result was inactive.
In the case of `CCOC(=O)Cn1cc(C#N)c2ccccc21` it was “inactive”; in that of `CSc1nnc(Cc2ccc3c(c2)OCO3)o1`, “inactive”.
As for `CC(C)c1ccc(OCC(=O)NC2=NCCS2)cc1`, the entry is “inactive”; as for `O=S(=O)(Nc1nccs1)c1ccc(NCc2cc(Br)cc(Br)c2O)cc1`, “inactive”.
As to `COc1cc(C=O)ccc1OCCOCCOc1ccc(Cl)cc1`, the compound was classed as inactive.
As to `Cc1cccnc1NC(=O)C1COc2ccccc2O1` (configuration not stated), the outcome was inactive.
For the compound `CCc1ccccc1NC(=O)C1COc2ccccc2O1` (configuration not stated), the call was inactive.
`Cc1ccccc1NC(=O)C1COc2ccccc2O1` (configuration not stated): the compound was called inactive.
In the case of `COc1ccc(NC(=O)C2COc3ccccc3O2)cc1` (configuration not stated), the compound was classed as inactive.
In the case of `CC(=O)c1cccc(NC(=O)C2COc3ccccc3O2)c1` (configuration not stated) it was “inactive”; in that of `CCN(CC)C(=O)c1sc2nc(-c3ccccc3)ccc2c1N`, “inactive”.
For the compound `O=C(COC(=O)c1ccccc1)NCc1cccs1`, the compound was classed as inactive.
In the case of `C=CCn1c(O)c(C(C)=Nc2ccc(C(=O)OCC)cc2)c(=O)[nH]c1=O` it was “inactive”; in that of `Cc1cc(C)c2c(=O)n(CC(=O)Nc3cccc(Cl)c3C)sc2n1`, “inactive”.
On to `CC1CCc2c(sc3nc(CSc4ncn[nH]4)[nH]c(=O)c23)C1` (configuration not stated), for which the result was inactive.
Turning to `Cc1ccc(CC(=O)Nc2ccc(Cl)cn2)cc1`, the call was inactive.
As for `Cc1ccc(NC(=O)CN(C)CC(=O)Nc2ccc(F)c(Cl)c2)cc1`, the entry is “inactive”.
On to `COc1ccc(N2C(=O)CC(Sc3nc4ccccc4s3)C2=O)cc1OC` (configuration not stated), for which the compound was called inactive.
With `Cc1nc2ccc(NC(=O)COc3cccc(F)c3)cc2s1`, the compound was classed as inactive.
As to `N#Cc1cc(N)ccc1-n1cccc1`, the compound was classed as inactive.
In the case of `CCN1C(=O)CC(N2CCC(c3nc4ccccc4[nH]3)CC2)C1=O` (configuration not stated), the outcome was inactive.
With `CC(C)(C)NCc1cc(Br)ccc1OCc1cccs1`, the outcome was inactive.
With `CCCCOC(=O)c1ccc(OC(=O)c2cccnc2)cc1`, the call was inactive.
Turning to `CC(C)CN1C(=O)/C(=C(/C#N)C(=O)NC2CCCCC2)c2ccccc21`, the call was inactive.
Consider `COc1cccc2sc(Nc3nnc(-c4cccs4)o3)nc12`, for which the outcome was inactive.
Turning to `CC1(c2nnc(-c3ccc(F)cc3)o2)CC(c2cccc(Cl)c2)=NO1` (configuration not stated), the compound was called inactive.
